# Test results published in PubChem BioAssay (NCI).
# This is part of a sample that, as a whole, favours compounds with a hit. Of some 79,000 tested, about 15% had one in any assay. Values without a mark were called inactive. Active and inactive are the calls of the source. Rule as the data show it: active = growth inhibition above about 70%; inactive = the rest.
# Tests used:
# [1] = NCI Yeast Anticancer Drug Screen. Data for the rad52 strain (AID 147);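 also: 0% = growth of vehicle-treated control cultures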; conditions: S. cerevisiae rad52 mutant growth inhibition, active compounds read high
# In short: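 Here a repair-compromised yeast strain receives each compound; its growth is then quantified and normalised to vehicle-only controls.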
# [2] = NCI Yeast Anticancer Drug Screen. Data for the wt1 strain (AID 149);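 also: 0% = growth of vehicle-treated wt1 cultures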; conditions: S. cerevisiae wt1 strain (SPY 50644) growth inhibition, active compounds read high
# In short: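 The wt1 strain was treated with compounds, and growth was compared with vehicle-treated cultures to give inhibition.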
# [3] = NCI Yeast Anticancer Drug Screen. Data for the mgt1 strain (AID 153); conditions: S. cerevisiae mgt1 mutant growth inhibition, active compounds read high
# In short: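 Measured: inhibition of mgt1 yeast growth by compound, normalized to vehicle-treated cultures.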
# [4] = NCI Yeast Anticancer Drug Screen. Data for the rad50 strain (AID 155);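 also: 0% = growth of vehicle-only cultures of the same strain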; conditions: S. cerevisiae rad50 strain growth inhibition, active compounds read high
# In short: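 Cells are treated with compound, grown, and their growth is then scored against vehicle-only cultures of the same repair-deficient yeast strain.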
# [5] = NCI Yeast Anticancer Drug Screen. Data for the mec2-1 strain (AID 157); conditions: S. cerevisiae mec2-1 strain, active compounds read high
# In short: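 Using mec2-1 yeast: add compound, measure growth, express inhibition versus vehicle-treated cultures.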
# [6] = NCI Yeast Anticancer Drug Screen. Data for the rad14 strain (AID 159);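 also: 0% = growth of vehicle-treated control cultures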; conditions: S. cerevisiae rad14 strain growth inhibition, active compounds read high
# In short: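 Readout: yeast growth inhibition, referenced to vehicle-only cultures. Strain bears a defined alteration in DNA damage repair.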
# [7] = NCI Yeast Anticancer Drug Screen. Data for the sgs1 mgt1 strain (AID 161);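 also: 0% = growth of cultures given vehicle only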; conditions: S. cerevisiae sgs1 mgt1 strain, active compounds read high
# In short: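 Yeast cells carrying a defined DNA-repair defect were exposed to test compounds. Growth inhibition was measured relative to vehicle-treated controls.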
# [8] = NCI Yeast Anticancer Drug Screen. Data for the CLN2oe strain (AID 163);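 also: 0% = growth of vehicle-only control cultures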; conditions: S. cerevisiae CLN2oe strain, active compounds read high
# In short: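 Whole-cell yeast growth assay. A strain engineered for altered cell-cycle control received compound, and inhibition relative to vehicle-treated cultures was recorded.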
# [9] = NCI Yeast Anticancer Drug Screen. Data for the cln2 rad14 strain (AID 165);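 also: 0% = growth equal to vehicle treated cultures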; conditions: S. cerevisiae cln2 rad14 strain, active compounds read high
# In short: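 Yeast strain cln2 rad14, bearing defects in cell cycle control and DNA repair, serves as the test system; values reflect growth inhibition compared with vehicle.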
# [10] = NCI Yeast Anticancer Drug Screen. Data for the bub3 strain (AID 167); conditions: S. cerevisiae bub3 mutant strain, active compounds read high
# In short: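 Part of a panel of yeast mutants defective in DNA damage repair or cell cycle regulation. Each strain is grown with compound, and inhibition is calculated relative to solvent-treated cultures.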
# [11] = NCI Yeast Anticancer Drug Screen. Data for the wt2 strain (AID 169);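 also: 0% = growth of vehicle-treated yeast cultures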; conditions: S. cerevisiae wt2 strain growth inhibition, active compounds read high
# In short: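 Treated yeast vs. vehicle-treated yeast: growth inhibition determined.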
# [12] = NCI Yeast Anticancer Drug Screen. Data for the mlh1 strain (AID 171);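 also: 0% = growth of vehicle-treated control cultures of the same strain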; conditions: S. cerevisiae mlh1 strain growth inhibition, active compounds read high
# In short: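 A yeast strain with a defined genetic lesion serves as the test organism. Cultures receive compound or vehicle, and growth is measured.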
# [13] = NCI Yeast Anticancer Drug Screen. Data for the sgs1 strain (AID 173);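 also: 0% = growth of vehicle-only control cultures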; conditions: S. cerevisiae sgs1 mutant, active compounds read high
# In short: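 A genetically defined yeast mutant is incubated with the test compound, and its growth is compared to that of the same strain given vehicle.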
# [14] = NCI Yeast Anticancer Drug Screen. Data for the mlh1 rad18 strain (AID 175); conditions: S. cerevisiae mlh1 rad18 strain growth inhibition, active compounds read high
# In short: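 Steps: expose repair-defective yeast to compound; measure growth; express inhibition against vehicle-treated controls.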
# [15] = NCI Yeast Anticancer Drug Screen. Data for the rad18 strain (AID 177); conditions: S. cerevisiae rad18 mutant growth inhibition, active compounds read high
# In short: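 Measured value is growth inhibition of a yeast strain bearing a DNA repair alteration, referenced to vehicle-treated cells.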
# [16] = at 5.0 µM (retest, dose inferred, filed as 0.5)
# [17] = at 50.0 µM (retest, dose inferred, filed as 5.0)
smiles,measurement,setting,value
COC(=O)C(Cl)(Cl)N=Nc1c(Cl)cc(Cl)c(C)c1Cl,growth inhibition,[1]; at 1.2 µM,-14%
same,growth inhibition,[1]; at 3.7 µM,83% (active)
same,growth inhibition,[1]; at 11.0 µM,97% (active)
same,growth inhibition,[1]; at 33.0 µM,98% (active)
same,growth inhibition,[1]; at 100.0 µM,97% (active)
same,growth inhibition,[2]; at 1.2 µM,-12%
same,growth inhibition,[2]; at 3.7 µM,52%
same,growth inhibition,[2]; at 11.0 µM,99% (active)
same,growth inhibition,[2]; at 33.0 µM,99% (active)
same,growth inhibition,[2]; at 100.0 µM,99% (active)
same,growth inhibition,[3]; at 1.2 µM,-50%
same,growth inhibition,[3]; at 3.7 µM,20%
same,growth inhibition,[3]; at 11.0 µM,96% (active)
same,growth inhibition,[3]; at 33.0 µM,98% (active)
same,growth inhibition,[3]; at 100.0 µM,99% (active)
same,growth inhibition,[4]; at 1.2 µM,-34%
same,growth inhibition,[4]; at 3.7 µM,46%
same,growth inhibition,[4]; [16],49%
same,growth inhibition,[4]; at 11.0 µM,96% (active)
same,growth inhibition,[4]; at 33.0 µM,92% (active)
same,growth inhibition,[4]; [17],99% (active)
same,growth inhibition,[4]; at 50.0 µM,92.5% (active)
same,growth inhibition,[4]; at 100.0 µM,96% (active)
same,growth inhibition,[5]; at 1.2 µM,-40%
same,growth inhibition,[5]; at 3.7 µM,68%
same,growth inhibition,[5]; [16],54%
same,growth inhibition,[5]; at 11.0 µM,97% (active)
same,growth inhibition,[5]; at 33.0 µM,98% (active)
same,growth inhibition,[5]; [17],99% (active)
same,growth inhibition,[5]; at 50.0 µM,91.3% (active)
same,growth inhibition,[5]; at 100.0 µM,98% (active)
same,growth inhibition,[6]; at 1.2 µM,-51%
same,growth inhibition,[6]; at 3.7 µM,59%
same,growth inhibition,[6]; at 11.0 µM,80% (active)
same,growth inhibition,[6]; at 33.0 µM,99% (active)
same,growth inhibition,[6]; at 100.0 µM,98% (active)
same,growth inhibition,[7]; [16],14%
same,growth inhibition,[7]; [17],69%
same,growth inhibition,[7]; at 50.0 µM,91.9% (active)
same,growth inhibition,[8]; at 1.2 µM,36%
same,growth inhibition,[8]; at 3.7 µM,22%
same,growth inhibition,[8]; at 11.0 µM,97% (active)
same,growth inhibition,[8]; at 33.0 µM,99% (active)
same,growth inhibition,[8]; at 100.0 µM,99% (active)
same,growth inhibition,[9]; [16],2%
same,growth inhibition,[9]; [17],-66%
same,growth inhibition,[9]; at 50.0 µM,88.2% (active)
same,growth inhibition,[10]; at 1.2 µM,-32%
same,growth inhibition,[10]; at 3.7 µM,11%
same,growth inhibition,[10]; [16],5%
same,growth inhibition,[10]; at 11.0 µM,92% (active)
same,growth inhibition,[10]; at 33.0 µM,98% (active)
same,growth inhibition,[10]; [17],-28%
same,growth inhibition,[10]; at 50.0 µM,93.2% (active)
same,growth inhibition,[10]; at 100.0 µM,98% (active)
same,growth inhibition,[11]; at 1.2 µM,-3%
same,growth inhibition,[11]; at 3.7 µM,89% (active)
same,growth inhibition,[11]; at 11.0 µM,99% (active)
same,growth inhibition,[11]; at 33.0 µM,99% (active)
same,growth inhibition,[11]; at 100.0 µM,99% (active)
same,growth inhibition,[12]; at 1.2 µM,-34%
same,growth inhibition,[12]; at 3.7 µM,6%
same,growth inhibition,[12]; at 11.0 µM,96% (active)
same,growth inhibition,[12]; at 33.0 µM,100% (active)
same,growth inhibition,[12]; at 100.0 µM,100% (active)
same,growth inhibition,[13]; at 1.2 µM,10%
same,growth inhibition,[13]; at 3.7 µM,88% (active)
same,growth inhibition,[13]; at 11.0 µM,87% (active)
same,growth inhibition,[13]; at 33.0 µM,99% (active)
same,growth inhibition,[13]; at 100.0 µM,100% (active)
same,growth inhibition,[14]; [16],59%
same,growth inhibition,[14]; [17],99% (active)
same,growth inhibition,[14]; at 50.0 µM,93.2% (active)
same,growth inhibition,[15]; at 1.2 µM,28%
same,growth inhibition,[15]; at 3.7 µM,87% (active)
same,growth inhibition,[15]; at 11.0 µM,96% (active)
same,growth inhibition,[15]; at 33.0 µM,98% (active)
same,growth inhibition,[15]; at 100.0 µM,99% (active)
O=[N+]([O-])c1ccc2[nH]c3c(-c4ccccc4)nccc3c2c1,growth inhibition,[1]; at 1.2 µM,-1%
same,growth inhibition,[1]; at 3.7 µM,8%
same,growth inhibition,[1]; at 11.0 µM,96% (active)
same,growth inhibition,[1]; at 33.0 µM,97% (active)
same,growth inhibition,[1]; at 100.0 µM,97% (active)
same,growth inhibition,[2]; at 1.2 µM,-4%
same,growth inhibition,[2]; at 3.7 µM,-8%
same,growth inhibition,[2]; at 11.0 µM,87% (active)
same,growth inhibition,[2]; at 33.0 µM,94% (active)
same,growth inhibition,[2]; at 100.0 µM,92% (active)
same,growth inhibition,[3]; at 1.2 µM,-2%
same,growth inhibition,[3]; at 3.7 µM,-4%
same,growth inhibition,[3]; at 11.0 µM,94% (active)
same,growth inhibition,[3]; at 33.0 µM,97% (active)
same,growth inhibition,[3]; at 100.0 µM,97% (active)
same,growth inhibition,[4]; at 1.2 µM,-3%
same,growth inhibition,[4]; at 3.7 µM,2%
same,growth inhibition,[4]; [16],10%
same,growth inhibition,[4]; at 11.0 µM,92% (active)
same,growth inhibition,[4]; at 33.0 µM,96% (active)
same,growth inhibition,[4]; [17],96% (active)
same,growth inhibition,[4]; at 50.0 µM,98.8% (active)
same,growth inhibition,[4]; at 100.0 µM,96% (active)
same,growth inhibition,[5]; at 1.2 µM,-4%
same,growth inhibition,[5]; at 3.7 µM,-6%
same,growth inhibition,[5]; [16],-5%
same,growth inhibition,[5]; at 11.0 µM,96% (active)
same,growth inhibition,[5]; at 33.0 µM,98% (active)
same,growth inhibition,[5]; [17],97% (active)
same,growth inhibition,[5]; at 50.0 µM,91.2% (active)
same,growth inhibition,[5]; at 100.0 µM,98% (active)
same,growth inhibition,[6]; at 1.2 µM,-1%
same,growth inhibition,[6]; at 3.7 µM,-1%
same,growth inhibition,[6]; at 11.0 µM,85% (active)
same,growth inhibition,[6]; at 33.0 µM,96% (active)
same,growth inhibition,[6]; at 100.0 µM,95% (active)
same,growth inhibition,[7]; [16],10%
same,growth inhibition,[7]; [17],98% (active)
same,growth inhibition,[7]; at 50.0 µM,93% (active)
same,growth inhibition,[8]; at 1.2 µM,-8%
same,growth inhibition,[8]; at 3.7 µM,38%
same,growth inhibition,[8]; at 11.0 µM,96% (active)
same,growth inhibition,[8]; at 33.0 µM,96% (active)
same,growth inhibition,[8]; at 100.0 µM,96% (active)
same,growth inhibition,[9]; [16],-10%
same,growth inhibition,[9]; [17],96% (active)
same,growth inhibition,[9]; at 50.0 µM,98.3% (active)
same,growth inhibition,[10]; at 1.2 µM,10%
same,growth inhibition,[10]; at 3.7 µM,90% (active)
same,growth inhibition,[10]; [16],52%
same,growth inhibition,[10]; at 11.0 µM,96% (active)
same,growth inhibition,[10]; at 33.0 µM,97% (active)
same,growth inhibition,[10]; [17],97% (active)
same,growth inhibition,[10]; at 50.0 µM,98.8% (active)
same,growth inhibition,[10]; at 100.0 µM,96% (active)
same,growth inhibition,[11]; at 1.2 µM,0%
same,growth inhibition,[11]; at 3.7 µM,43%
same,growth inhibition,[11]; at 11.0 µM,96% (active)
same,growth inhibition,[11]; at 33.0 µM,98% (active)
same,growth inhibition,[11]; at 100.0 µM,98% (active)
